ChEMBL document CHEMBL3988442, “University of Dundee, Small-Polar-MMV Screening Library” (2021)
Out of some 48,000 compounds screened, about 13,000 (27%) showed an effect of 50% or more. This is one part of the list.

The compounds below were run on Wolbachia pipientis (assay: Anti-Wolbachia Cell-Based Screen). Conditions: 5 µM.
Type: functional
Parameters: scale not given: in the data most compounds retested in dose-response had high values

Structure (SMILES) | Percent Effect [%]
COCCCN(C)c1ncccc1I | 0.1394
Cl.Cl.Fc1cccc(-c2c[nH]c(C3CCCN3)n2)c1 (configuration not stated) | -26.74
Cn1ncc2c(NCCOCc3ccccc3)nc(C3CCCC3)nc21 | 18.15
Oc1cccc(CN2CCN(c3nccc(CCC(F)(F)F)n3)CC2)c1 | 0.5395
Cc1cc(-n2cncn2)n2ncnc2n1 | 116
COC1CCCN(C2CCN(c3cccc(-c4csc(C)n4)c3)CC2)C1 (configuration not stated) | 10.88
CCN(c1ccc(C(=O)N2CCCC2)cc1)S(=O)(=O)CC | -7.72
CSCCCN1C(=O)CC[C@H]2CN(Cc3ncc[nH]3)CC[C@H]21 | -3.327
N#Cc1cccc(CN(CC(=O)N2CCCC2)CC2CCCO2)c1 (configuration not stated) | 11.29
Cc1cccc(N2CCN(c3ccn4c(=O)[nH]nc4n3)CC2)c1C | -10.93
c1ccc(OCCN2CCC(c3nnc(-c4cccnc4)o3)CC2)cc1 | 108.1
O=C(Cn1cccnc1=O)NCc1cccnc1OCC(F)(F)F | 2.082
O=C(C1SCCc2sccc21)N1CCN(CC(F)F)CC1 (configuration not stated) | 2.68
CCNC(=O)c1nnc2ccc(N3CCOCC3)cc2n1 | 17.66
CN1C[C@@H](C(=O)NC2CCCC2)[C@@]2(COc3ccc(F)cc3C2=O)C1 | 83.49
Cc1nn(C(C)(C)C)c(=O)n1CC(=O)NC(C)(C)C | -3.979
CNC(=O)C1CN(C(=O)c2cccnc2)CCN(S(C)(=O)=O)C1 (configuration not stated) | 102.1
O=C(NC1CC1)[C@H]1C[C@H]2OCC[C@H]2N(CC2CC2)C1.O=C(O)C(F)(F)F | -11.18
OC1(CNCc2noc(Cc3ccccc3)n2)CNCCOC1 (configuration not stated) | 7.869
Cc1ccc(C(=O)N2CCOC(c3nc(C(C)(C)C)n[nH]3)C2)c(=O)[nH]1 (configuration not stated) | -10.02
CN([C@@H]1CC[C@@H](N2CCOCC2)[C@@H]1O)S(=O)(=O)c1ccccc1 | 122.9
C[C@@H]1CN(S(=O)(=O)N2CCOCC2)C[C@@]1(O)C1CC1 | 13.89
N#Cc1cccnc1OC1CCN(C(=O)NCc2ccccc2)CC1 | 7.798
Cn1nc(CN2CCOCC2)c2c1CN(C(=O)c1ccc[nH]1)C2 | -8.763
CS(=O)(=O)CCCOc1cccc(-n2ccnc2)c1 | 0.659
CCc1noc(C(C)N2CCC(NS(=O)(=O)c3ccccc3)CC2)n1 (configuration not stated) | -5.336

Structure (SMILES) | Percent Effect [%]
Cc1ccc(C(C)(C)CNC(=O)NC(C)Cn2cncn2)cc1 (configuration not stated) | 14.21
CSCCC(=O)N1CCC(c2nnc(CN(C)CCO)n2C)CC1 | 26.9
c1ccc(-c2nnc(CNCCn3cccn3)o2)cc1 | -4.985
CC(C)NC(=O)NC[C@@]1(COc2cnccn2)C[C@@H](O)[C@@H](O)C1.Cl | -2.608
C[C@]1(O)CCN(Cc2nccs2)C[C@@H]1Oc1cccc(F)c1 | 121.8
Cc1noc([C@H]2C[C@H]3OCC[C@H]3N(Cc3cccs3)C2)n1.O=C(O)C(F)(F)F | -3.779
CCS(=O)(=O)c1ncc(CN(C)Cc2ccccc2Cl)n1CCOC | 6.102
Cc1cc(CNc2cc(-c3ccoc3C)nn2CCO)c(C)o1 | -24.32
Cc1nc(O)cc(C2CCN(C(=O)CN(C)c3ccccc3)CC2)n1 | -2.835
CC1CCCN(S(=O)(=O)N2CCOC3(CCCC3)C2)C1 (configuration not stated) | 2.449
CN(CC(=O)N1CCCC1)C(=O)c1ccccc1Nc1ccccc1 | -0.554
CN(C(=O)Nc1ccccn1)C1CCCN(c2ccccc2)C1=O (configuration not stated) | -3.011
CC1CCCN(Cc2ccc(CNC(=O)NCc3ccncc3)cc2)C1 (configuration not stated) | -7.368
NCCC(=O)N1CCC2(CC1)CN(C(=O)Cc1cccc(Cl)c1)CCO2 | 105.1
CC(=O)N1CCC(NC(C)c2cnn(-c3ccc(F)cc3F)c2C)CC1 (configuration not stated) | -2.797
Cn1cc(CN2CCO[C@H]3C(Cn4cccn4)CC[C@@H]32)cn1 (some centres not stated) | 5.846
Cc1ccc(N(C)CC(O)COCc2ccccc2)c(C)c1 (configuration not stated) | -35.03
CC(C)Oc1ccc(C(=O)Cn2cnnc2[S+](C)[O-])cc1 (configuration not stated) | 6.636
Cc1cccc(N(CC(=O)N2CCCCC2)Cc2nc(=O)[nH][nH]2)c1 | -2.957
CC(NC(=O)Cn1cccn1)c1ccc2c(c1)OCCCO2 (configuration not stated) | -3.831
Cc1cc(CN(C)C(=O)c2ccc(C(F)(F)F)nc2)no1 | 4.429
CNC(=O)c1nc(COc2c(C)occc2=O)no1 | 98.73
Cn1ccc(NC(=O)CN2C[C@H]3CC[C@@H]2CN(Cc2ccccn2)C3)n1 | -23.26
CCN(CC)CCNC(=O)C(C)OCC(F)(F)F (configuration not stated) | -16.45
Cc1[nH]ccc1C(=O)NCC1CC(=O)N(CCc2ccccc2)C1 (configuration not stated) | 5.345
CCS(=O)(=O)c1ccc(N2CCC(NC(=O)C(C)SC)CC2)cc1 (configuration not stated) | 6.219

Structure (SMILES) | Percent Effect [%]
CC(C)(C)c1nc(CN2CCCC2Cn2cccn2)no1 (configuration not stated) | 10.76
CCN1CC2(CCC1=O)CCN(Cc1nncn1C)CC2 | -22.02
CN(C)C(=O)CCS(=O)(=O)Cc1cc(Cl)c2c(c1)OCO2 | 106.6
Cc1cc(C(=O)N2CCS(=O)(=O)CC2)c(C)o1 | 128.6
NC(=O)CN1CCCC(c2ccnc(Nc3ncccn3)c2)C1 (configuration not stated) | 104.7
O=C(c1ccoc1)N1CCCn2nnc(COCC3CC3)c2C1 | -7.176
CCc1nnc(CN(C)Cc2cccc(C(=O)Nc3ccnn3C)c2)o1 | -8.218
Cc1n[nH]c(C)c1C1CCCN1C(=O)NCCSC(C)(C)C (configuration not stated) | -9.308
Cc1cnc(C(=O)N2CCCC(c3nccn3Cc3cscn3)C2)cn1 (configuration not stated) | 3.931
Cn1cc(CNC2CCCN(Cc3noc(C4CC4)n3)C2)cn1 (configuration not stated) | -8.767
O=C(NCC1CC1)C1CN(C(=O)c2cccnc2)CC12CCOCC2 (configuration not stated) | 0.4189
O=C(NCCNC(=O)C1CC1)c1sccc1Br | 0.3352
O=C(Cn1cc(C(=O)O)ccc1=O)NCc1ccc(F)c(Cl)c1 | 13.7
O=C(O)C(F)(F)F.O=S(=O)(C1CC1)N1C[C@H]2CCC[C@@]2(COc2ccccn2)C1 | 2.736
Cn1ccnc1CN1CCC2(CC1)Cc1ccccc1CNC2=O.O=C(O)C(F)(F)F | 103.5
FC(F)(F)COCCN1CCc2cncnc2C1 | -42.17
O=C(NCCSC1CCCC1)c1cc(Cl)ccn1 | 3.584
CC(C)Cc1noc(COc2ccc(N(C)C(N)=O)cc2)n1 | -17.39
O=C(O)C(F)(F)F.O=C1[C@H]2CN(CC3CCOCC3)C[C@H]2CN1c1ccsc1 | -12.76
CN1CC(=O)N(C2CCC2)Cc2c(NC3CCNCC3)ncnc21 | 107.9
O=C(O)C(F)(F)F.c1nc(COCC2CC2)c2n1CCCN(CC1CC1)C2 | -4.563
CCOCC(=O)N1CCC2(CC1)CN(Cc1cccnc1)C(=O)CO2 | 106.9
CCC1CN(c2nnc(C)c(C)c2C#N)CCO1 (configuration not stated) | -3.23
CN1C(=O)C(c2cccnc2)CC12CCN(CCO)CC2 (configuration not stated) | 110.9
Cn1nnc2c1CCN(CC1CC1)C2COCC1CC1.O=C(O)C(F)(F)F (configuration not stated) | 12.72
Cc1cnc(C)c(-c2cc(O)c3c(c2)CN(Cc2nccs2)CCO3)n1 | 17.73

Structure (SMILES) | Percent Effect [%]
Cn1ccc(CN2CCCN(c3nccs3)CC2)cc1=O | 11.25
O=C(COc1ccccc1Cl)N1CCCC(n2ccnc2)C1 (configuration not stated) | 92.71
CN(C)CCNC(=O)C1Cc2nc(-c3ccsc3)sc2N1CC1CC1.O=C(O)C(F)(F)F (configuration not stated) | 106.6
O=C(c1ccc[nH]1)N1CCC2(CC1)COCCN(c1nccs1)C2 | 4.422
CC(C)C(=O)N1CCCN(C(=O)NC2CCc3ccccc3C2)CC1 (configuration not stated) | 16.47
O=C(NCc1ccccn1)[C@]12COC[C@H]1CN(Cc1ccccc1F)C2.O=C(O)C(F)(F)F.O=C(O)C(F)(F)F | 103.6
Cc1cc(C(F)(F)F)nc(C2COCCN2S(C)(=O)=O)n1 (configuration not stated) | 108.9
Cc1cc(C)c2c(C(=O)N(C)C)cc(-c3cnc(N)nc3)nc2c1 | -4.473
COCCCN1C(=O)CC[C@H]2CN(Cc3ncc[nH]3)CC[C@H]21 | -5.769
CSc1sc(NC(=O)C2CCCN(C(N)=O)C2)nc1C (configuration not stated) | -0.4613
Cc1cccc(N2Cc3c(NC4CCCC4)ncnc3N(C)CC2=O)c1 | 95.74
O=C(NCC1CC1)[C@H]1C[C@@H]2CCN(CCc3ccccc3)C[C@H]2O1.O=C(O)C(F)(F)F | 16.57
OC1(CN2CCCCC2)CCN(c2nccc(C(F)(F)F)n2)C1 (configuration not stated) | 108.3
O=C(c1csc(-c2ccco2)n1)N1CCN2CCCCC2C1 (configuration not stated) | -12.72
FC(F)(F)CCc1ncnn1-c1ccc2c(c1)OCO2 | -6.748
O=C(c1ccc(O)cn1)N1CCOC(Cc2cccc(C(F)(F)F)c2)C1 (configuration not stated) | 9.036
CCOc1ccnc(N2CCN(C(=O)CCc3cnn(C)c3)CC2)n1 | -13.21
Cc1ccn(CCNc2ncnc3c2CCN(c2cnccn2)CC3)n1 | 7.115
CC(COc1ccccc1F)NC(=O)N[C@@H]1C=C[C@H](CO)C1 (some centres not stated) | -7.056
O=C(CCCn1cncn1)N1CCC2(CCCNC2=O)C1 (configuration not stated) | -3.772
CCNC(=O)N1CCC2(C1)c1ccccc1S(=O)(=O)N2CCOC (configuration not stated) | 101.2
CO[C@H]1C[C@@H]2CN(C(=O)Cc3ccc(C)s3)C[C@@H]2C1 | 123.2
CN(C)CCN1CCC2(CC1)CN(Cc1cccnc1)C(=O)CO2.O=C(O)C(F)(F)F.O=C(O)C(F)(F)F.O=C(O)C(F)(F)F | 106.6
Cn1ccnc1CN1CCc2ncnc(N3CCCC(C#N)C3)c2CC1 (configuration not stated) | 91.92
